Screening data (PubChem)
In the library only some 0.83% were active in any assay of this set; here they are far more common.
QS inhibitor: S. aureus quorum sensing inhibitors, primary screen, RNAIII-GFP reporter, flow cytometry; AID 527, 2006; actives 0.3% (n = 24,000); inhibition, % at 2 µM; S. aureus RN6390 RNAIII-GFP reporter, AIP-induced, flow cytometry 3 h;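 active means share of bacteria positive for the green fluorescent reporter and its mean brightness both inhibited by 50% or more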
LNCaP diff act: activators of LNCaP prostate cell differentiation, primary screen, flow cytometry side scatter | actives 0.56% (n = 24,000) | side scatter shift, % at 10 µM | 4 d;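 active means side scatter shift above 30%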;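 further: androgen-responsive LNCaP prostate cancer cells in charcoal-stripped serum medium; higher shift means more granular cells and more differentiation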
A number is an active result; i = inactive.

SMILES | QS inhibitor | LNCaP diff act
Cc1ccc(C)c(Cn2c(=O)c3c(nc4n3CCN4Cc3ccco3)n(C)c2=O)c1 | i | i
Cc1nnc(SCC(=O)Nc2ccc(Br)cn2)[nH]c1=O | i | i
CCS(=O)(=O)N1CCC(C(=O)NCc2ccccc2OC)CC1 | i | i
CCc1c(C)nc(SCC(=O)Nc2ccc(Br)cc2)[nH]c1=O | 79.6 | i
COC(=O)c1c(-c2cccs2)csc1NC(=O)CN1CCOCC1 | i | i
CC1CCCCN1C(=O)CSc1nnc(-c2ccc(Cl)s2)o1 (configuration not stated) | i | i
CN(CC(O)COc1ccc(OCC(O)CN(C)C2CCCCC2)cc1)C1CCCCC1 (configuration not stated) | i | 37.0
CC(=O)c1cccc(NC2c3ccccc3C(=O)N2Cc2ccc3c(c2)OCO3)c1 (configuration not stated) | i | 30.0
CCC(=O)Nc1nonc1-c1nc2ccccc2n1CC(C)C | i | i
CCOC(=O)C(CC)n1cnc2c(nnn2-c2ccc(OC)cc2)c1=O (configuration not stated) | i | i
CCOC(=O)c1ccccc1NC(=O)Cn1c(-c2nonc2N)nc2ccccc21 | i | 32.0
CCOC(=O)c1c(-c2ccc(C)o2)csc1NC(=O)CN1CCN(CC)CC1 | i | 34.0
CCc1c(C)nc(SCCOc2ccc(OC)cc2)[nH]c1=O | i | i
CC(=O)c1ccc(OCC(O)CN2C(C)CCCC2C)cc1 (configuration not stated) | i | i
CC(=O)O[C@H]1C[C@@H]2CC[C@@H]3[C@H](CC[C@@]4(C)[C@H]3C[C@H]([N+]3(C)CCCCC3)[C@@H]4OC(C)=O)[C@@]2(C)C[C@@H]1[N+]1(C)CCCCC1 | i | i
Cc1cc(S(=O)(=O)NCCc2ccccc2)c(C)s1 | i | i
Cn1c(=O)n(CCc2ccccc2)c(=O)c2c1nc1n2CCN1Cc1ccco1 | 95.5 | i
Cc1cc(NS(=O)(=O)Cc2ccccc2)cc(C)c1OCC(=O)N1CCOCC1 | i | i
Cc1ccccc1-c1nc(CS(=O)CC(=O)NCCN2CCN(Cc3ccccc3)CC2)c(C)o1 (configuration not stated) | i | i
